# Data as given in paper PMC4336329 (PLoS ONE, 2015).
# Screen size: about 310,000 compounds; about 14,000 (4.5%) showed an effect of 50% or more. Effects have a minus sign here. The full list was thinned out, with strong results kept by preference.
# Target: human ether-à-go-go-related gene (hERG) potassium channel (human, UniProt Q12809)
# Experiment: primary screen, population patch clamp on CHO cells stably expressing hERG; higher = less effect of the substance
# 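Further: peak tail current of the secondary pulse compared with the same well before compound.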
# human ether-à-go-go-related gene (hERG) potassium channel, sequence (Q12809 whole entry, looked up): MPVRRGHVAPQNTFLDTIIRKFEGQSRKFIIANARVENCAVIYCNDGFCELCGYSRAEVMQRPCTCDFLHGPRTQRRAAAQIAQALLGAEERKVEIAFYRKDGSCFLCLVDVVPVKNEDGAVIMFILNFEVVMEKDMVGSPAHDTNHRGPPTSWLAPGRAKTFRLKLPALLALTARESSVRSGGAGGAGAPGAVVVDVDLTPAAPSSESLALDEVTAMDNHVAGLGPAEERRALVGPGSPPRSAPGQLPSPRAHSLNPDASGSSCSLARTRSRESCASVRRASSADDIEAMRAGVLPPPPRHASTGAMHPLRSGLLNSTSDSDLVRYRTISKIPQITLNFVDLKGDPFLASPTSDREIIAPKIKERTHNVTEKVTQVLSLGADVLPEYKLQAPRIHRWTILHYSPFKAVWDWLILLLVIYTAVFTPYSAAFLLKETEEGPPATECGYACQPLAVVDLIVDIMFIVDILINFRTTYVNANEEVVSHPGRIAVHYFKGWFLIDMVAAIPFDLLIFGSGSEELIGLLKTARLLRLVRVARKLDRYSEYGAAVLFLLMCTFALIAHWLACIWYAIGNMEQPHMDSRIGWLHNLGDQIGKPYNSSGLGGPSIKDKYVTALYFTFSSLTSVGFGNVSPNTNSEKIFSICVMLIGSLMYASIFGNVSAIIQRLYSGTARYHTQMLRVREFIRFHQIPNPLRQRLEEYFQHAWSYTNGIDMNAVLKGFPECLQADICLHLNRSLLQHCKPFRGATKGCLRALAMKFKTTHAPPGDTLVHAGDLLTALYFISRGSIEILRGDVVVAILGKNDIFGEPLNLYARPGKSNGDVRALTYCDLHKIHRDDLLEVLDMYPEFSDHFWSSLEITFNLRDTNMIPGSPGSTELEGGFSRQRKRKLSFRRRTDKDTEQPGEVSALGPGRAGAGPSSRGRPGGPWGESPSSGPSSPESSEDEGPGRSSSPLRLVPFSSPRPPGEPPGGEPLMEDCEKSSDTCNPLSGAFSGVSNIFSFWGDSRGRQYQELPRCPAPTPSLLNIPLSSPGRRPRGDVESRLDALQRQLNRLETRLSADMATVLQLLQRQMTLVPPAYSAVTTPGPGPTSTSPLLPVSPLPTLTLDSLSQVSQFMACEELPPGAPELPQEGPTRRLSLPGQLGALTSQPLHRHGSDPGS
row,Structure (SMILES),"hERG current change (%, negative = inhibition) at 10uM [%]"
1,Cc1ccc(C)c(N2CCN(C(=O)Cn3cccc3)CC2)c1,-19
2,Cc1c(Cl)cccc1NC(=S)N(CCCN1CCOCC1)Cc1cccs1,-26.5
3,COc1ccc(N2CCN(c3ncnc4sc(C(=O)NCC5CCCO5)c(C)c34)CC2)cc1 (centres unmarked),-63.4
4,CC(C)Cn1c(N)c(C(=O)COC(=O)C2=COCCO2)c(=O)n(C)c1=O,14.1
5,CCOCCCNC(=O)CN1CCN(Cc2ccccc2C)C1=O,-5.69
6,COc1cccc(NC(=O)COc2ccc(C(=O)N3CCN(C)CC3)cc2)c1,15.8
7,O=C(COC(=O)c1cc([N+](=O)[O-])ccc1N1CCOCC1)Nc1c(Cl)cccc1Cl,-5.53
8,CN(C)c1ccc(C2C3C(=O)N(c4ccc(C(=O)O)cc4)C(=O)C3ON2c2ccccc2)cc1 (centres unmarked),7.23
9,O=C(O)Cc1ccc(NC(=O)c2ccc3c(c2)C(=O)N(CC2CCCO2)C3=O)cc1 (centres unmarked),12.6
10,O=C1CCCCCC1C1(O)C(=O)Nc2ccccc21 (centres unmarked),-1.78
11,CC1CCC(C(C)C)C(OC(=O)C[n+]2cc(-c3ccc(Cl)cc3)n3c2CCC3)C1.[Cl-] (centres unmarked),-77.1
12,Cc1nn(Cc2ccccc2)c(C)c1C(=O)N1CCN(S(=O)(=O)/C=C/c2ccccc2)CC1,-24.8
13,CC(=O)c1ccc(N2CCN(C(=O)COc3ccc4c(c3)CCC4)CC2)cc1,-34
14,Cc1ccc(/C=C/C(=O)Nc2cccc(S(=O)(=O)N3CCOCC3)c2)o1,-19.9
15,CCOC(=O)c1c(NC(=O)CSc2nnc(C)s2)sc2c1CCC(C)C2 (centres unmarked),21.5
16,Fc1ccccc1-c1nnc2c3ccccc3nc(N3CCOCC3)n12,-9.92
17,COC(=O)c1ccc(-c2nc3ccccc3[nH]2)cc1,17.8
18,COC(=O)N/N=C\c1ccc(-c2cc(Cl)c(Cl)cc2Cl)o1,-1.58
19,Cc1nc2sc3c(c2c(=O)o1)CCC3,4.18
20,C/C(=N\OCc1ccccc1C#N)c1cc2ccccc2o1,0.146
21,Cc1ccccc1N1CC(O)(c2cccs2)[N+]2=C1CCCC2.[Br-] (centres unmarked),-25.9
22,Cc1cccn2c(=O)c3cc(C(=O)NC4CCCC4)sc3nc12,-22.8
23,Cc1cc(C)n(C(C)CC(=O)Nc2ccc3c(c2)OCO3)n1 (centres unmarked),10.2

row,Structure (SMILES),"hERG current change (%, negative = inhibition) at 10uM [%]"
1,Cc1ccc(-c2ccc(/C=N/NC(=O)CN3CCOCC3)o2)cc1[N+](=O)[O-],-29.5
2,COc1ccc(/C=N\NC(=O)c2ccc(=O)[nH]n2)cc1O,18.4
3,CC(NC(=O)CSC1=NCCS1)c1ccccc1 (centres unmarked),14.3
4,COC(=O)c1ccc(Oc2c(Cl)cccc2[N+](=O)[O-])cc1,3.65
5,CSC(=NC#N)N1CCN(c2ccc(Cl)cc2)CC1,-38.3
6,COc1ccccc1NC(=O)COC(=O)c1cc([N+](=O)[O-])ccc1N1CCCC1,-0.76
7,COc1cc(CNCc2ccccn2)ccc1OCc1ccc(Cl)cc1Cl.Cl,-58.1
8,Cc1ccc(CN2CCN(C/C=C/c3ccc(F)cc3)CC2CCO)o1 (centres unmarked),-54.5
9,COc1ccc(N2CCN(S(=O)(=O)c3c(C)nc4sccn4c3=O)CC2)cc1,-9.86
10,CCNS(=O)(=O)c1ccc(NC(=O)Nc2cccc(OC)c2)cc1,8.01
11,CCN(CC(=O)NCc1ccc(Cl)cc1)C(=O)c1cc2ccccc2o1,-32.2
12,O=C(CC(=O)N1CCN(c2ccccn2)CC1)Nc1ccc2nc3n(c(=O)c2c1)CCCCC3,-17.9
13,COc1cccc(CC2(CO)CCCN(Cc3cc4ccccc4[nH]3)C2)c1 (centres unmarked),-37.5
14,COc1ccccc1CCNC(=O)/C(=C/c1cccnc1)NC(=O)c1ccccc1,-33.9
15,CC(=O)NNC(=O)CN1C(=O)CN=C(c2ccccc2)c2cc(Br)ccc21,13.1
16,CCCCn1c(=O)[nH]c(=O)c2c1nc(-c1ccc(C(F)(F)F)cc1)n2C,3.8
17,Cc1ccc(S(=O)(=O)NCCC(=O)NNC(=O)COc2ccccc2Cl)cc1C,-1.77
18,COc1cc(OC)cc(C(=O)NNC(=O)Cc2ccc(OC)c(S(=O)(=O)N3CCOCC3)c2)c1,-1.89
19,Cc1cc(=O)n2nc(N3CCC(C(=O)NCc4cccnc4)CC3)sc2n1,7.16
20,O=C(COC(=O)c1cccc2ccccc12)NCCCc1ccccc1,0.562
21,CCCc1cc(=O)oc2c3c(cc(OCC(=O)NCc4ccncc4)c12)OC(C)(C)CC3,-65
22,O=C(NC(=S)NC1CCCCC1)c1ccccc1,1.5
23,Cc1ccc(NC(=S)N(CCCN2CCCC(C)C2)Cc2ccco2)cc1C (centres unmarked),-76.2

row,Structure (SMILES),"hERG current change (%, negative = inhibition) at 10uM [%]"
1,Cc1ccccc1C1CCCN(Cc2nc(CC3CC3)no2)C1 (centres unmarked),-12.7
2,CCOc1ccccc1CN1CCCC(C(=O)Nc2cccc(-n3cccn3)c2)C1 (centres unmarked),-69.5
3,Cc1ncc(CN2CCC(CO)(Cc3ccccc3)CC2)s1,-7
4,CCOc1ccc(S(=O)(=O)Nc2ccccn2)c2ccccc12,10.7
5,CC(C)(C)NC(=O)NCCc1ccccc1,11
6,CCCc1cc(=O)n2[nH]c(CCc3ccccc3)nc2n1,14.1
7,COC(=O)C1=C(C)N(Cc2ccccc2)C(=O)N[C@H]1c1cccc(C(F)(F)F)c1,-8.04
8,CCOC(=O)C1(CCOc2ccccc2)CCN(Cc2ccc(O)c(Cl)c2)CC1,-53
9,CCOc1cc(/C=N/NS(=O)(=O)c2ccccc2)ccc1OS(=O)(=O)c1ccc(C)cc1,2.1
10,CC1CC(C)CN(CCCNC(=O)c2ccc3nc(N4CCCCC4)sc3c2)C1 (centres unmarked),-47.5
11,COCCn1cnc2c1c(=O)n(CC(=O)OCC(=O)NCCCc1ccccc1)c(=O)n2Cc1ccccc1,-57.9
12,NCCNc1cc(N2CCCC2)ccc1[N+](=O)[O-],4.66
13,Cc1c(NC(=S)N/N=C/C=C/c2ccccc2)c(=O)n(-c2ccccc2)n1C,11.2
14,O=C(NCC(c1cccnc1)N1CCN(c2ccc(F)cc2)CC1)c1ccc2c(c1)OCO2 (centres unmarked),-65.3
15,c1cncc(-c2noc(C34CC5CC(CC(C5)C3)C4)n2)c1,-0.918
16,Cc1ccc(C(=O)NCC(=O)OCC(=O)c2ccc3c(c2)NC(=O)CO3)cc1,-60.6
17,O=C1COc2ccc(S(=O)(=O)CCC(=O)NC3CCCCC3)cc2N1,11.8
18,CCCCn1c(O)c(/C(C)=N/NC(=O)Nc2ccccc2)c(=O)[nH]c1=O,7.7
19,Cc1ccc(S(=O)(=O)NNC(=O)Cc2cccn2C)cc1,11.2
20,CC(C)(C)c1nc2ccc(NS(=O)(=O)c3ccc(F)c(F)c3F)cc2[nH]1,10.6
21,COc1ccc(/C=N\NC(=O)CNC(=O)C2COc3ccccc3O2)cc1[N+](=O)[O-] (centres unmarked),-73.8
22,Cc1cc(C)n(CCCNC(=O)Cn2nnnc2CN2C[C@@H](C)O[C@@H](C)C2)n1,6.72
23,O=C(CN1C(=O)S/C(=C\c2cccc(Cl)c2)C1=O)NC1C=CS(=O)(=O)C1 (centres unmarked),18.1

row,Structure (SMILES),"hERG current change (%, negative = inhibition) at 10uM [%]"
1,O=C(COc1ccc(Cl)cc1)NCCCNC(=O)c1ccncc1,-36.1
2,CCn1c(=O)c(C(=O)NNC(=O)c2ccccc2Cl)c(O)c2ccccc21,7.09
3,CCOc1ccc2nc(NC(=O)CN3CCN(C)CC3)sc2c1,-15.7
4,CC(=O)c1cccc(NC(=O)N2C3CCCC2CC(NC(=O)C2CC2)C3)c1 (centres unmarked),17.2
5,CCOc1ccc(C(=O)C[n+]2ccc(C(=O)NCc3ccccc3)cc2)cc1.[Br-],-36
6,Cc1cc2nc(-c3ccc(=O)[nH]c3)n(Cc3ccccc3)c2cc1C,-35.2
7,Nc1c(-c2cccc(Cl)c2)cnc2c(-c3ccccc3)cnn12,13.9
8,COc1cccc2c(C)cc(N3CCCCCC3)nc12,-52.9
9,CC1CCCN(CC(O)COc2ccc(Cl)cc2)C1.Cl (centres unmarked),-69.2
10,CC1CCCCN1CC(=O)NC(=O)NCc1ccccc1 (centres unmarked),16.8
11,O=C(c1ccc(Cl)cc1Cl)c1ncc(C(F)(F)F)cc1Cl,-10.1
12,Cc1ccc(NC(=O)c2ccco2)c(NC(=O)Cc2cccs2)c1,-2.72
13,CCS(=O)(=O)Nc1ccc(Cc2ccncc2)cc1,-0.00702
14,C/C(=N\NS(=O)(=O)c1ccc(C)c([N+](=O)[O-])c1)c1cc2ccccc2o1,-9.98
15,COc1ccc(S(=O)(=O)N2CCCCC2)cc1NC(=O)CCc1nc2ccccc2c(=O)[nH]1,0.795
16,CCN(CC)CC(=O)c1c[nH]c2ccc(OC)cc12,-22.9
17,CCOC(=O)C1CCN(Cc2ccc(-c3ccccc3)cc2)CC1,-28.8
18,COCCN(CC1CCCN(C2Cc3ccccc3C2)C1)C(=O)c1cccs1 (centres unmarked),-68.5
19,COc1ccc(-c2cc(C(=O)NC3CC3)c3ccccc3n2)cc1,-64.5
20,COC(=O)Cn1c(=NC(=O)c2cc(OC)c(OC)c(OC)c2)sc2cc(OC)ccc21,1.18
